# HP1b chromo inh = HP1-beta chromodomain-methylated histone interaction inhibition; P83916; AlphaScreen HP1-beta / biotin-H3K9me3 peptide binding; hit rate 0.56% among 390,000; Potency, µM (titrated, usually from 114 µM), inactives show at the top dose activity change, negative = inhibition, usual class: inhibitors; also: potency is read from the fitted curve at half-maximal effect; nearly all actives have a fitted effect of over 70% in size
#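 AlphaScreen: HP1-beta (50 nM) preformed 30 min with biotin-H3(1-18)K9me3 peptide (50 nM) in PBS pH 7.4, 0.01% Tween-20. Compound added for 30 min at RT, then streptavidin donor/nickel chelate acceptor beads (10 ug/mL) for 30 min.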
# G9a block = blocks human histone lysine methyltransferase G9a. Q96KQ7. G9a H3K9 monomethylation, AlphaScreen, 2 h. Potency, µM (highest dose often 102 µM), for inactives: at the highest dose activity, negative = inhibition, hits mostly inhibitors. hit rate 8.8% among 350,000; also: potency is read from the fitted curve at half-maximal effect; % is scaled to controls: 0 for no effect and ±100 for the full control effect; nearly all actives have a fitted effect of over 75% in size
#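 AlphaScreen read-out: biotin-H3K9 peptide (500 nM) methylation by 20 nM enzyme with 20 uM SAM, 2 h at room temperature after 15 min compound preincubation; anti-monomethyl H3K9 antibody plus donor/acceptor beads, 10 min dark.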
# BAZ2B block = BAZ2B (human) inhibition. AlphaScreen BAZ2B-H3K14Ac peptide displacement. Q9UIF8. AID 504333. Potency, µM (highest dose often 114 µM), without a hit: at the top dose activity change, negative = inhibition, hits mostly inhibitors. hit rate 4.4% among 360,000; also: potency is read from the fitted curve at half-maximal effect; % is scaled to controls: 0 for no effect and ±100 for the full control effect; nearly all actives have a fitted effect of over 60% in size
#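 Protein-peptide AlphaScreen: BAZ2B 50 nM, b-H3K14Ac 50 nM, 1x PBS pH 7.4 + 0.01% Tween-20. Preincubation 30 min RT; cpd 30 min RT (top 110 uM); beads 20 min RT, light-protected.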
# PI5P4K alpha inh = blocks human PI5P4K alpha kinase activity | max response, % | hit rate 1.2% among 330,000 | PI5P4Kalpha enzyme, ADP-Glo luminescence, 60 min; hits give low values | P48426; active = max response of -50% or lower; inconclusive = between -30% and -50%; inactive = -30% or higher; also: value at the top dose of about 77 µM; % is scaled to controls: 0 for no effect and ±100 for the full control effect
#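 Compounds were pin-transferred onto PI5P4Kalpha and substrate in HEPES pH 7.4 buffer with EGTA, CHAPS and 5% DMSO. ATP (5 microM final) started the reaction, which ran 60 minutes at room temperature before ADP-Glo detection.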
# PLK1 PBD inh = blocks phosphopeptide binding to human PLK1 polo-box domain. P53350. Plk1 PBD binding of FITC phosphopeptide, fluorescence polarization. Potency, µM, without a hit: max response, negative = inhibition, usual class: inhibitors. hit rate 2.8% among 360,000. AID 720504; also: potency is read from the fitted curve at half-maximal effect; series mostly up to about 57 µM; % is scaled to controls: 0 for no effect and ±100 for the full control effect; nearly all actives have a fitted effect of over 65% in size
# Target sequence (P53350 whole entry, looked up, the tested form may be a part): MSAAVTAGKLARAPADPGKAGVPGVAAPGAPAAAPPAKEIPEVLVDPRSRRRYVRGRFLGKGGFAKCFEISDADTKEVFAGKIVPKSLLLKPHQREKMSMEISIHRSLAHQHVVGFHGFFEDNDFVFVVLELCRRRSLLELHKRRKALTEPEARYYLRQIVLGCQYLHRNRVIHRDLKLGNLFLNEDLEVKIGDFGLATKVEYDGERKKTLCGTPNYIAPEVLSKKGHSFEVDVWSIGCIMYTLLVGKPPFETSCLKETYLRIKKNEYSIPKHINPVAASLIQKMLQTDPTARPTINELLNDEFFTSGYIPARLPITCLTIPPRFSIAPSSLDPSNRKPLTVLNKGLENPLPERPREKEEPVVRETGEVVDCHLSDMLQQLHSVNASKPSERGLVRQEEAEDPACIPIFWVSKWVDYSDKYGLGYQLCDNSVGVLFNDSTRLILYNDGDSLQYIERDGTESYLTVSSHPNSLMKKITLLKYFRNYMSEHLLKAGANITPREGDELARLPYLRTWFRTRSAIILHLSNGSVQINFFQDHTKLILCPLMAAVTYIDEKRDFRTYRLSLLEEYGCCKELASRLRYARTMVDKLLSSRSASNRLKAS
# JMJD2A Tudor inh = JMJD2A Tudor domain (human) inhibition. O75164. AlphaScreen JMJD2A-Tudor / H3K4me3 peptide binding. Potency, µM (titrated, usually from 114 µM), without a hit: at the highest dose activity change, negative = inhibition, usual class: inhibitors. hit rate 4.4% among 390,000. AID 504339; also: potency is read from the fitted curve at half-maximal effect; % is scaled to controls: 0 for no effect and ±100 for the full control effect; nearly all actives have a fitted effect of over 50% in size
# Starred values were filed as active, the others as inactive; ? = inconclusive; nt = no result shown; [ ] = another dose, or the depositor's remark. An excerpt weighted towards active compounds, which were near 12% of everything screened. Unless noted, calls follow the shape of the dose curve; as a rule, active = well fitted curve in the direction sought with a large enough effect; inconclusive = small, poorly fitted or top-dose-only effect, or another doubt; inactive = no such curve, though single readings can be large; an effect the other way counts as inactive or inconclusive.
SMILES,HP1b chromo inh,G9a block,BAZ2B block,PI5P4K alpha inh,PLK1 PBD inh,JMJD2A Tudor inh
COc1cc(OC)c(Nc2nc3ccc(C(=O)c4ccccc4)cc3n3c(C)nnc23)cc1Cl,43%,-7%[59 µM],-1%,nt,nt,-4%
O/N=C1/CCCCC1c1ccccn1 (stereo not drawn),23%,?,50µM*,-2,-6%,32µM*
CC(=O)Nc1ccc(NC(=O)Nc2cccc(Cl)c2)cc1,16%,0%,5%,-3,-8%,-9%
CCOc1ccc(-c2cc(-c3nc(-c4cc(OC)c(OC)c(OC)c4)no3)[nH]n2)cc1Cl,39%,-3%[59 µM],1%,nt,nt,-7%
Cc1ccc(-c2ccccc2NC(=O)C2C3C=CC(C3)C2C(=O)O)o1 (stereo not drawn),-7%,?,56µM*,-11,-1%,-31%
CN1CCN(CCCCOc2ccc(F)cc2)CC1,43%,-31%,-2%,5,-3%,14%[57.1 µM]
O=C(CSc1nc2ccccc2s1)N1CCCCC1,26%,?,-3%,nt,15µM*,-23%
Cc1onc(-c2ccccc2Cl)c1C(=O)N[C@H]1C(=O)N2[C@H]1SC(C)(C)[C@H]2C(=O)O,nt,27%[21.5 µM],nt,nt,nt,nt
CCOc1ccc(CNCCN2CCCC2)cc1,?,2.8µM*,56µM*,-6,4%,13µM*
CC(C)(C)OC1NS(=O)(=O)OCC1NCOC(Cl)(Cl)Cl (stereo not drawn),7%,32µM*,50µM*,?,?,79µM*
Cc1cccc(NC(=O)CCNC(=O)c2ccccc2)c1,20%,11%,10%,-1,1%,-5%
CC(=O)Nc1ccc(-n2c(CCC(=O)O)ccc2-c2ccc(C)cc2)cc1,-5%,14µM*,-32%,nt,nt,-31%
O=C(Nc1ccccc1)Oc1ccc[nH]c1=O,-3%,?,?,-2,15µM*,-17%
COc1ccccc1C(=O)Oc1ccc2c(c1)O/C(=C\c1ccncc1)C2=O,-20%,?,?,-57*,0%,?
CC(C)(C)C1CCC(OCC(O)CN2CCCC2)CC1 (stereo not drawn),33%,nt,-1%,-2,-5%,-1%
CCOC(=O)N1CCN(C(=O)CN2C(=O)COc3ccc(C(C)(C)C)cc32)CC1,-3%,?,38%,nt,?,89µM*
Cc1ccc(C(=O)c2oc3ccc(Cl)cc3c2NC(=O)CN2CCN(C)CC2)cc1,-9%[57 µM],79µM*,25µM*,-2,-1%,?
COc1ccc(S(=O)(=O)N2CCN(C(=S)NCCc3ccccc3)CC2)cc1,27%,-6%[12.7 µM],-21%,-4,4%,-16%
Cc1ccc(C)c(NNC(=O)C(=O)NNc2cc(C)ccc2C)c1,13%,28µM*,-35%,5,1%,?
Cc1ccc(Cn2c(C(C)Nc3nc(-c4ccc(C)cc4)cs3)nc3cc(Cl)c(Cl)cc32)cc1 (stereo not drawn),45µM*,28µM*,40µM*,1,-21%,?
COCCNC(=O)CN(CCc1ccccc1)S(=O)(=O)c1ccc(Br)cc1,52%,-3%[0.501 µM],-3%,3,-1%,-1%
CC(=O)Nc1ccc(NC(=O)C(C)OC(=O)C2(c3ccc(Cl)cc3)CCCC2)cc1 (stereo not drawn),20%,50µM*,-24%,0,-4%,-29%
COCCNC(=O)C1(C)CCCN(C(=O)c2ccccc2C(F)(F)F)C1 (stereo not drawn),nt,nt,nt,4,0%,nt
O=C(CSc1ccccc1)N1CCc2ccccc21,55%,40%[59 µM],8%,6,-20%,19%
O=C(O)c1ccc(N2C(=O)CC(SC(=NCc3ccc4c(c3)OCO4)Nc3ccccc3)C2=O)cc1 (stereo not drawn),21%,nt,?,5,53µM*,-27%
SMILES,HP1b chromo inh,G9a block,BAZ2B block,PI5P4K alpha inh,PLK1 PBD inh,JMJD2A Tudor inh
O=C(Cc1ccccc1)NCC1COc2ccccc2O1 (stereo not drawn),61%,nt,nt,nt,-4%,-3%
Nc1c(C(=O)Nc2ccc(C(=O)O)cc2)sc2nc3c(cc12)CCCC3,51%,?,0%,nt,nt,14%
Cc1ccc(-c2cc3c(n2-c2ccc(C)cc2)CC(C)(C)CC3=O)cc1,14%,-41%[59 µM],-14%,nt,nt,?
CC1=C(C(=O)OC(C)C)C(c2cccs2)N2C(=O)C(C)SC2=N1 (stereo not drawn),15%,2%,2%,-2,-8%,79µM*
CCOC(=O)C1=C(C)Nc2nnnn2C1c1ccccc1Cl (stereo not drawn),5%,-4%[59 µM],14%,-2,-8%,-9%
CC1CCCN(c2ccc(C(=O)NCc3ccc4c(c3)OCO4)cc2[N+](=O)[O-])C1 (stereo not drawn),?,14µM*,?,-2,5%,?
O=C(CN1C(=O)CCSc2ccc(S(=O)(=O)N3CCOCC3)cc21)Nc1cccc(F)c1,17%,2%[59 µM],-36%,-15,?,-26%
O=Cc1c(Sc2ccccc2)nc2ccccn2c1=O,-13%,-13%,-18%,?,3.4µM*,-29%[11.4 µM]
CCOc1ccc(Br)cc1S(=O)(=O)N1CCC(C(N)=O)CC1,15%,-4%,-8%,-9,-4%,-8%
OC(CNCC(c1ccco1)N1CCCCC1)c1ccccc1 (stereo not drawn),-56%,2.2µM*,50µM*,nt,-1%,1.1µM*
Cc1ccc(Nc2nnc(SCC3CCCCO3)s2)cc1 (stereo not drawn),40%,40µM*,16%,-5,-2%,-4%
CCN(CC)CC(=O)Nc1ccc(C)cc1C(=O)c1ccccc1,9%,-1%[59 µM],1%,2,-1%,-14%
O=C(O)c1cccc(-c2nnn(Cc3ccccc3Cl)n2)c1,10%,10%[59 µM],10%,?,21µM*,?
CN(C)c1ccc(/C=N/NC2=NS(=O)(=O)c3ccccc32)cc1,-3%,?,-3%,-14,-1%,-29%
CC(=O)NCCNc1ncnc2ccc(-c3ccccc3C(F)(F)F)cc12,nt,-39%[0.501 µM],nt,nt,nt,nt
COc1cccc(CN2CCC2(C)C(=O)Nc2cccc(Oc3ccccc3)c2)c1OC (stereo not drawn),nt,nt,nt,24,8%,nt
COc1ccc(NC(=O)CCC(=O)N2CCC(c3ccccc3)=N2)cc1S(=O)(=O)N1CCCCC1,28%,nt,nt,-4,3%,6%
Cc1ccc(NC(=S)NC2CCSc3ccccc32)cc1C (stereo not drawn),31%,-6%,-38%,10,-7%,-24%
CCCCC1CCC(C(=O)Nc2ccc(S(=O)(=O)Nc3nccs3)cc2)CC1 (stereo not drawn),-5%,45µM*,-30%,nt,?,-25%

# Bioassay records as filed in PubChem BioAssay.
